Reference: PubChem BioAssay AID1851 (National Center for Advancing Translational Sciences (NCATS), 2009)
Several values for one entry are separate records, joined by “and”; a condition that tells them apart may be missing. Identical values can stand only once. The campaign covered roughly 16,000 compounds. About 4,000 (25%) were called active. About 26% were inconclusive and are not listed. A selection follows. A number with no mark means an inactive call. The call rests on the fitted dose curve; in most records, active means well fitted curve in the direction sought with a large enough effect; inconclusive means small, poorly fitted or top-dose-only effect, or effect the other way; inactive means no such curve, though single readings can be large or run the other way.
On the % scale 0 is the no-effect control and ±100 the full control effect.

Each compound was assayed against Cytochrome P450 2C9 (Homo sapiens) (UniProt P11712) (assay: Cytochrome panel assay with activity outcomes). Details: recombinant CYP, pro-luciferin dealkylation, luminescence, p450-cyp2c9; series mostly up to 57.1 µM; activity, negative = inhibition: at the top concentration.
Cytochrome P450 2C9 (Homo sapiens), sequence (P11712 whole entry, looked up): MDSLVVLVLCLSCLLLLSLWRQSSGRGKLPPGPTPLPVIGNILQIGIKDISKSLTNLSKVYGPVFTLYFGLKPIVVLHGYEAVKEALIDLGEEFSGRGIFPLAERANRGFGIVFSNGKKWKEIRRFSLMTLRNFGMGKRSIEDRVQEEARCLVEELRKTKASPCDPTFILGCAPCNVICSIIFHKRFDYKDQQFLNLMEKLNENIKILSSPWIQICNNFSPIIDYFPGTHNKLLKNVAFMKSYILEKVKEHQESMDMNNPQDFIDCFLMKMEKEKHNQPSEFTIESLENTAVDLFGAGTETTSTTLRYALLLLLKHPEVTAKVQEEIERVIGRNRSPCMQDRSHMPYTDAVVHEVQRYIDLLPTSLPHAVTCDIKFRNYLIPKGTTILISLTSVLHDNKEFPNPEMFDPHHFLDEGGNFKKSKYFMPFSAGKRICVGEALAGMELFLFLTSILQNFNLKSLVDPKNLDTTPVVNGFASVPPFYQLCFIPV
`CCOC(=O)c1cnc2c(cnn2C)c1NCCCN(C)C` was tested, and the “activity, negative = inhibition” value was -2.53%. In the case of `COc1ccc(CNc2ncnc3ccc(-c4ccccc4OC)cc23)c(OC)c1`, the AC50 is reported as 0.398 µM (active). With `Cc1nc2ccc3nc(NC(=O)c4ccc(S(=O)(=O)N5CCOCC5)cc4)sc3c2s1` the “activity, negative = inhibition” value was -18.4%. `CS[C@]12C(=O)C[C@]3(C)[C@@H](CC[C@@]3(O)C(=O)CO)[C@@H]1CCC1=CC(=O)CC[C@]12C` was tested, and the activity, negative = inhibition was 11.9% [at 11.4 µM]. In the case of `C/C(=N\n1nnnc1Nc1ccccc1)c1ccc(N)cc1`, the AC50 is reported as 11.2 µM (active). For `Cc1cc(=O)[nH]c(-n2[nH]c(C)cc2=O)n1`, the “activity, negative = inhibition” value was -7.66%. In the case of `Cn1cccc1C(=O)N1CCC2(CCN(C(=O)Nc3ccccc3)CC2)CC1`, the “activity, negative = inhibition” value is reported as 7.74%. `CC(C)=NO[C@@H](C)c1cn([C@H](CO)Cc2ccccc2)nn1` was tested, and the activity, negative = inhibition was 16.5% [at 11.4 µM] and 5.66% [at 11.4 µM]. `O=C(O)C[C@@H]1CCCc2ccccc2[C@H]1O` was tested, and the “activity, negative = inhibition” value was 11.1%. For `C/C(=N\O)c1ccc2[nH]ccc2c1`, the “activity, negative = inhibition” value was -8.4%. With `COc1ccc([N+](=O)[O-])cc1N(CC(O)CN(CC(C)C)CC(C)C)S(=O)(=O)c1ccccc1` (configuration not stated) the AC50 was 12.6 µM (active). `Nc1nc2c(c(=O)[nH]1)CN(c1ccc(S(N)(=O)=O)cc1)CN2` gave an activity, negative = inhibition of 7.1% [at 11.4 µM]. For `CCCCN1C(=O)NC(NC(=O)c2ccco2)(C(F)(F)F)C1=O` (configuration not stated), the AC50 was 12.6 µM (active). In the case of `COc1cccc(C2C3(C#N)C(N)=NC(OC)(OC)C23C#N)c1` (configuration not stated), the “activity, negative = inhibition” value is reported as 1.33%. `COc1ccc(NC(=O)/C(=C\c2cc(OC)c(OC)cc2[N+](=O)[O-])NC(=O)c2ccccc2)cc1` was tested, and the AC50 was 7.94 µM (active). For `N#Cc1cccc(-c2ccc3ncnc(N4CCNCC4)c3c2)c1`, the activity, negative = inhibition was 20.7% [at 2.29 µM]. Work on `O=C(Cn1ccc(=O)[nH]c1=O)Nc1ccc(C(=O)O)c(O)c1` yielded an activity, negative = inhibition of -4.1% [at 11.4 µM]. `CN(C)C(=O)c1cn(N(C)c2ncc(C(F)(F)F)cc2Cl)c(=O)c2ccccc12` was tested, and the AC50 was 2.82 µM (active). `C[N+](C)([O-])CCC=C1c2ccccc2CCc2ccccc21` was tested, and the “activity, negative = inhibition” value was -29.7% [at 11.4 µM]. `CCOC(=O)c1sc(NC(=O)CSc2n[nH]c(-c3ccc(Cl)cc3Cl)n2)c(C#N)c1C` was tested, and the AC50 was 1.26 µM (active). With `COc1ccc(CCCC(=O)NC2CCCCC2)cc1` the AC50 was 10 µM (active). `C[C@@H](c1ccccc1)N1C(=O)[C@H]2[C@H]3[C@H](O)[C@H](O)C/C(=N/OCc4ccccc4)[C@@H]3CC[C@@H]2C1=O` showed an activity, negative = inhibition of -23.4% [at 11.4 µM]. For `Cn1cccc1C(=O)N1CCC2(CCCN(c3cccc(-c4ccccc4)c3)C2)CC1`, the AC50 was 3.98 µM (active). For `O=C1NCCN1Cc1ccccc1F`, the AC50 was 12.6 µM (active). For `Cc1cccc(N/C(N)=N/c2nc(C)cc(C)n2)c1`, the “activity, negative = inhibition” value was -1.74%. With `COc1ccc(Cc2n[nH]c(=O)c3ccccc23)cc1OC` the AC50 was 25.1 µM (active). In the case of `CCn1c(SCc2ccc(C(=O)Nc3nccs3)cc2)nnc1-c1ccc(NC(C)=O)cc1`, the AC50 is reported as 1.78 µM (active). For `COC(=O)CNC(=O)CN1C(=O)N(c2ccc(Cl)cc2)C(N(O)C(=O)Nc2ccc(Cl)cc2)C1(C)C` (configuration not stated), the AC50 was 14.1 µM (active). With `COCOc1cc(OC)ccc1C(=O)/C=C\c1ccc2c(c1)OCO2` the AC50 was 2.51 µM (active). `CN(C)C(=O)c1ccc(-c2nc(Nc3ccc(F)cc3)c3ccccc3n2)cc1` gave an activity, negative = inhibition of -11.1% [at 2.29 µM]. `CN(C)c1ccc(-c2cncnc2Nc2ccc(F)cc2)cc1` showed an activity, negative = inhibition of -2.26% [at 2.29 µM]. `Cc1c(N2CCCC2)cc2c(c1NC(=O)c1ccccc1Cl)C(C)(C)CC2(C)C` showed an activity, negative = inhibition of -14.9% [at 11.4 µM]. Compound `Cc1noc(C)c1-c1cncnc1Nc1ccccc1` has an activity, negative = inhibition of -0.353% [at 2.29 µM]. Work on `CCN(CC)CCN1c2ccccc2Sc2ccc3ccccc3c21` yielded an activity, negative = inhibition of 0.978% [at 11.4 µM]. With `Cc1cc(=Nc2ccc3c(c2)c(N)cc(C)[n+]3C)nc(N)n1C` the activity, negative = inhibition was 13% [at 11.4 µM]. For `C=C(Br)CN(C)CC(=C)Br`, the activity, negative = inhibition was 2.22% [at 11.4 µM]. In the case of `COc1ccc2[nH]c(=O)c(CN(CCO)C(=O)c3cccs3)cc2c1`, the “activity, negative = inhibition” value is reported as -14.4%. In the case of `COc1cccc(-c2nccc(NCc3ccc(OC)cc3OC)n2)c1`, the activity, negative = inhibition is reported as -22.3% [at 2.29 µM]. For `CC1CCN(S(=O)(=O)c2ccc3c(c2)C(=NO)c2cc(S(=O)(=O)N4CCC(C)CC4)ccc2-3)CC1`, the AC50 was 3.98 µM (active). In the case of `N/C(=N\OC(=O)c1cc(-c2ccccc2)nc2ccccc12)c1ccc(Cl)cc1`, the AC50 is reported as 3.98 µM (active). `CCc1cc2c(nc1CC)CCN(CC/C(C)=N/OC[C@@H](O)[C@@H]1O[C@@H]3OC(C)(C)O[C@@H]3[C@H]1O)C2` showed an activity, negative = inhibition of -13.5% [at 11.4 µM]. With `COc1cc(C(=O)NCCC(=O)NCc2ccc3c(c2)OCO3)cc(OC)c1OC` the “activity, negative = inhibition” value was -28.6%. In the case of `CCCOc1ccc(C(=O)NNC(=S)NC(=O)CC)cc1`, the “activity, negative = inhibition” value is reported as -24.3%. `Cc1nnsc1SC(C)C(=O)O` (configuration not stated) was tested, and the “activity, negative = inhibition” value was -4.21%. `CS(=O)(=O)Nc1cccc(-c2ccc3ncnc(Nc4ccccc4)c3c2)c1` gave an activity, negative = inhibition of -12.6% [at 2.29 µM]. Compound `CC(=O)OC[C@@H]1O[C@H](CCON=C(C)C)C=C[C@@H]1OC(C)=O` has an activity, negative = inhibition of 3.94% [at 11.4 µM]. In the case of `CCOC(=O)c1cnn(-c2cc(Oc3ccccc3)ncn2)c1N`, the “activity, negative = inhibition” value is reported as -9.04%. In the case of `CCOC(=O)c1ccc(-c2ccc(CO)o2)cc1`, the AC50 is reported as 15.8 µM (active). With `c1ccc(-c2nc(N3CCCCCC3)nc(-n3ccnc3)n2)cc1` the AC50 was 5.01 µM (active). `CCOc1cc(NC(=O)c2ccccc2[N+](=O)[O-])c(OCC)cc1NC(=O)CC(C)C` was tested, and the “activity, negative = inhibition” value was 14.7%. `COc1cccc(-c2ccc3ncnc(NCCNC(C)=O)c3c2)c1` gave an activity, negative = inhibition of -1.53% [at 2.29 µM]. `O=C(O)/C=C\C(=O)Nc1ncn[nH]1` showed an activity, negative = inhibition of -8.21% [at 11.4 µM].
